# Most compounds without a hit are left out; they make up all but 0.93% or so of the library.
# CDC25B CDK2 inh – primary biochemical HTRF screen for blockers of M-phase inducer phosphatase 2 binding to CDK2/cyclin A | z-score (no concentration beside the values) | 94,000 tested, 0.72% active | HTRF CDC25B-CDK2/CyclinA binding, anti-His/anti-Flag; active compounds read high | AID 1259370, 2018; in the data active = z-score above about 3.2
# HIV TAR-Tat – TAR RNA-Tat peptide displacers, HIV-1, primary screen, biochemical, FRET, FAM/TAMRA-labeled Tat; HIV-1 TAR RNA, Tat peptide displacement FRET; active compounds read high; z-score (concentration not given with the values); 100,000 tested, 0.6% active; AID 1259389, 2018; active = z-score of 3 or more in at least 2 runs
# An asterisk follows results filed as active; . = no result given.
SMILES,CDC25B CDK2 inh,HIV TAR-Tat
C[C@@H]1O[C@@H](OC2O[C@@H](COc3cc(O)c4c(=O)cc(-c5ccc(O)cc5)oc4c3)[C@@H](O)[C@@H](O)[C@@H]2O)[C@H](O)[C@H](O)[C@H]1O (stereo partly specified),.,1.16
O=C(c1ccccc1)c1ccc2nc(NCCCN3CCOCC3)c3nncn3c2c1,.,-0.58
CC(O)c1nc2ccc(-c3ccc4nc(C(C)O)[nH]c4c3)cc2[nH]1 (stereo unspecified),6.85*,-0.52
O=C(CSc1ncnc2c1sc1cccc(F)c12)NCCc1ccco1,.,11.7*
Cc1nnc2sc(/C=C/c3ccco3)nn12,-1.1,10.7*
CCN1CCN(c2cc(N3CCCCC3)c3c4c(onc24)-c2ccccc2C3=O)CC1,1.2,-4.54
COC(=S)Nc1cccc(C(F)(F)F)c1,-1.75,.
CC(=O)Nc1ccc2nc3c(=O)[nH]c(=O)[nH]c3nc2c1,8.04*,1.84
Cc1occc1-c1nnc(SCC(=O)c2ccc(Cl)cc2)o1,0.95,-2.33
C#CC[n+]1cccc2cc(O)ccc21,5.17*,.
O=C(c1cc2c(s1)-c1ccsc1CC2)N1CCN(c2ccccc2)CC1,.,0.15
COc1cccc2oc(-c3ccccc3)cc(=O)c12,.,1.42
O=C(CSc1nc2ncccc2o1)NC(c1ccccc1)c1ccccc1,.,1.72
CN(Cc1ccccc1)C(=O)CSc1nc(-c2ccccc2)nc2cc(=O)[nH]n12,.,10.3*
COc1ccc(C2CC(=O)N3CN(c4ccc(F)cc4)CSC3=C2C#N)c(OC)c1 (stereo unspecified),4.41*,-2.14
COCCN1CCn2c(nc3cc(Nc4nnc(C)c5ccccc45)ccc32)C1,14.2*,1.61
Cc1ccc(-c2noc(CN(C)S(=O)(=O)c3ccc(Br)cc3)n2)cc1,-1.1,0.47
Cc1nn(-c2nncc(-c3ccccc3)n2)c2c1C(c1cccc(O)c1)CC(=O)N2 (stereo unspecified),-1.61,2.59
Cc1c(C(=O)NCCCN2CCOCC2)sc2nc3n(c(=O)c12)CCCCC3,.,1.53
COc1ccc(OC)c(-c2noc(Nc3cccc(Cl)c3)n2)c1,.,1.25
Oc1cc2c(cc1O)C1c3ccc(O)c(O)c3OCC1(O)C2 (stereo unspecified),.,28.5*
COc1ccc2c(C(=O)O)cc(=O)[nH]c2c1,-1.18,-0.28
Nc1c(C(=O)Nc2ccc(F)cc2)sc2nc(-c3ccncc3)ccc12,-0.18,10.5*
CCOc1ccc(C2CC(=O)N3CN(C(C)c4ccccc4)CSC3=C2C#N)cc1 (stereo unspecified),5.27*,3.19
CNC(=S)Nc1ccc(F)cc1,-1.54,.
SMILES,CDC25B CDK2 inh,HIV TAR-Tat
COc1ccc(OC)c(-c2cc(C(=O)O)c3c(-c4ccc(Br)cc4)[nH]nc3n2)c1,.,2.25
COC(=O)c1cscc1OC(=O)c1ccc(C(F)(F)F)cc1,16.7*,.
CC(c1ccccc1)N1CSC2=C(C#N)C(c3ccc(F)cc3)CC(=O)N2C1 (stereo unspecified),2.96,2.8
CCN1C(=O)C2(c3ccccc31)C(C(=O)Nc1cccc(SC)c1)CC1CSCN12 (stereo unspecified),.,20*
O=C1CSC(c2ccc(Cl)c(Cl)c2)N1 (stereo unspecified),-1.93,.
COCCNC(=S)Nc1ccc2nc3c4ccccc4c4ccccc4c3nc2c1,11*,.
Cc1ccccc1C1CC(=O)N2CN(c3ccccc3F)CSC2=C1C#N (stereo unspecified),5.11*,-1.21
CC1(C)O[C@H]2OC(C(=O)NCC(=O)Nc3cccc4ccccc34)[C@@H]3OC(C)(C)O[C@@H]3[C@H]2O1 (stereo partly specified),-0.74,.
Cc1ccc(C2CC(=O)N3CN(C(C)c4ccccc4)CSC3=C2C#N)cc1 (stereo unspecified),5.01*,1.23
N#CC1=C2SCN(CCc3ccccc3)CN2C(=O)CC1c1ccc(F)cc1 (stereo unspecified),-0.26,1.09
O=C(OCc1cc(=O)n2c3c(sc2n1)CCCC3)c1ccccc1F,.,0.34
O=C(O)c1ccc2nc(-c3ccccc3)c(-c3ccccc3)nc2c1,1.33,1.38
O=C(CSC1=Nc2ccccc2C2=NC(Cc3c[nH]c4ccccc34)C(=O)N12)NC1CCCCC1 (stereo unspecified),.,0.74
COC(=O)C1=C(C(=O)OC)SC(=C2C(=S)C(C)(C)Nc3cc(C)c(C)cc32)S1,-0.72,2.24
O=C(CSc1n[nH]c(-c2ccccc2)n1)c1ccc(Cl)cc1,-1.38,.
O=c1cc(-c2ccccc2)oc2cc(O)c(O)c(O)c12,.,29.3*
O=C(CCS(=O)(=O)c1ccc2c(c1)NC(=O)CO2)NCc1cccs1,.,0.21
O=C1CC(=O)Nc2cc(S(=O)(=O)NC3CCCCCC3)ccc2N1,-0.47,.
COc1ccc(Br)cc1C1CC(=O)N2CN(c3ccccc3OC)CSC2=C1C#N (stereo unspecified),6.19*,0.32
COc1ccc2ccccc2c1C1CC(=O)N2CN(C3CCCCC3)CSC2=C1C#N (stereo unspecified),6.11*,-1.61
COc1ccc(N2CSC3=C(C#N)C(c4ccc(OC)cc4OC)CC(=O)N3C2)cc1 (stereo unspecified),3.39*,-1.25
CC1CCCN(c2cc(NCCO)c3c4c(onc24)-c2ccccc2C3=O)C1 (stereo unspecified),-0.36,2.67
CCN(CC)CCCNc1ncnc2c1cnn2-c1cc(Cl)ccc1C,.,0.34
COc1ccc(C2=NN3C(C2)c2ccccc2OC3c2ccncc2)cc1OC (stereo unspecified),-0.92,-0.61
CN1CCN(c2cc(NCC(=O)O)c3c4c(onc24)-c2ccccc2C3=O)CC1,3.85*,0.58
SMILES,CDC25B CDK2 inh,HIV TAR-Tat
O=C(NCCCN1CCN(c2ccccc2)CC1)Nc1ccc(F)cc1F,-1.46,2.15
Nc1ncc(S(=O)(=O)O)s1,-0.5,.
CC(c1ccccc1)N1CSC2=C(C#N)C(c3cccs3)CC(=O)N2C1 (stereo unspecified),4.42*,9.76*
CCC(C)NC(=O)C1=CC(c2ccc(F)cc2)=NS(=O)(=O)N1C (stereo unspecified),-2.22,3.75*
CCCC12CN3CC(C)(CN(C1)C3c1ccc(OCC)c(OC)c1)C2=O (stereo unspecified),-2.23,2.22
O=c1cc2cc(O)[nH]c(=O)c2c(O)[nH]1,18.7*,.
CCc1ccc(NC(=O)CSc2nc(-c3ccc4c(c3)OCO4)nc3cc(=O)[nH]n23)cc1,.,7.38
O=C(CCc1nc(CSc2nc3ccccc3s2)no1)Nc1nc(-c2ccccc2)cs1,.,1.49
CCc1cc2c(=O)oc(-c3ccccc3)nc2s1,-0.8,0.63
CCOC(=O)CSc1nc(C)nc2c1oc1ccccc12,0.67,0.22
O=C(CSc1ccc(-c2ccncc2)nn1)N1CCc2ccccc21,.,1.08
C=CCNC(=S)Nc1ccc2nc3c4ccccc4c4ccccc4c3nc2c1,4.68*,.
Cc1cc(NC2=CC(=O)CC(C)(C)C2)n[nH]1,-0.31,-0.71
O=C(NC1CCSC1=O)c1cccc(C(=O)NC2CCSC2=O)c1 (stereo unspecified),-0.45,26.1*
O=C1C[C@@H](c2ccc(O)cc2)Oc2cc(O[C@@H]3O[C@H](CO)[C@@H](O)[C@H](O)[C@H]3O)cc(O)c21,.,3.21
Cc1cc(NS(=O)(=O)c2ccc(-c3ccc(=O)[nH]n3)o2)ccc1Br,.,2.51
CC1=NN(c2ccccc2)C(=O)/C1=C1/C(=O)N(c2ccccc2)N=C1C,1.06,.
CC(C)OC(=O)C(C(=O)C(F)(F)F)c1cc(NS(=O)(=O)c2ccccc2)c2ccccc2c1O (stereo unspecified),-0.59,.
CCOC(=O)c1c(C)[nH]c(NC(=O)Nc2ccc(N(C)C)cc2)c1C,-0.7,0.88
O=C1CCc2cc(S(=O)(=O)NC(C(=O)NCc3ccccc3)c3ccccc3)ccc2N1 (stereo unspecified),0.32,.
CCCCOC(=O)c1c(N)n(-c2ccc(OC)cc2)c2nc3ccccc3nc12,11*,0.97
O=C(Nc1nnc2n1CCS2)c1cccc(Br)c1,.,1.06

# Compound activity deposited in PubChem by Center for Chemical Genomics, University of Michigan.
